A number with no mark means an inactive call. Records with an inconclusive call do not appear. Active and inactive are the calls of the source. Unless noted, calls come from the whole dose curve; as a rule, active = well fitted curve in either direction with a large enough effect (not every such curve was filed as active); inconclusive = small, poorly fitted or top-dose-only effect, or another doubt; inactive = flat fitted curve, though single readings scatter.

Assay [1] deals with Lysosomal acid glucosylceramidase (Homo sapiens) (UniProt P04062). The assay can be described thus: Glucocerebrosidase-p2 (AID 348; in the data active = potency below about 10 µM; note: potency is the fitted concentration of half-maximal effect). The note with it: purified GBA, blue fluorogenic substrate, 40 min. The procedure, abridged:
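Compounds titrated from 0.6 nM upwards against 0.2 nM enzyme in pH 5.9 citric acid/KH2PO4, taurocholate, tween-20; blue fluorogenic substrate 80 uM, 40 min room temperature, stopped and read Ex 365/Em 440 for AC50.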

Assay [2] in a line: AP1 Signaling Pathway (AID 357). Note: % is set by controls: 0 for no effect and ±100 for the full control effect. The note with it: ME-180 AP-1-bla reporter, EGF-induced, beta-lactamase ratio, 5 h; at 7.69 µM (top of the series) unless noted. The procedure, abridged:
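ME-180 cells with beta-lactamase reporter under AP-1 response element, stimulated with EC50 EGF; compounds tested in titration series, 5 h at 37 °C. CCF4 substrate added 2.5 h at room temperature; 460/530 nm emission ratio gave %activity and AC50.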

The target of assay [3] is Cytochrome P450 1A2 (Homo sapiens) (UniProt P05177). Put plainly: p450-cyp1a2 (AID 410; calls by dose curve; note: potency is the fitted concentration of half-maximal effect;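 for activity change, negative = inhibition: -100% = full effect of reference inhibitor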). The following applies: recombinant CYP1A2, luciferin-ME demethylation, luminescence; series mostly up to 11.4 µM. The procedure, abridged: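 Luminescent readout of luciferin formed from Luciferin-ME by human CYP1A2; data normalized against complete inhibition by 57 uM furafylline. Enzyme 20nM, substrate 100uM at Km, 100mM KPO4 buffer, 60 min reaction at room temperature.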

A short description of assay [4]: NFAT Signaling Pathway (AID 444).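 Note: carbachol stimulus at about its EC50 of 1 µM final; % is set by controls: 0 for no effect and ±100 for the full control effect.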 The following applies: Jurkat NFAT-bla M1, carbachol, beta-lactamase ratio, 5 h; at 7.69 µM (top of the series) unless noted. A digest of the protocol: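 Jurkat cells with NFAT-driven β-lactamase reporter and co-expressed M1 receptor, stimulated with carbachol (final 1 uM, ~EC50), compound titration, 5 h at 37 °C. CCF4 loaded 1 h at RT; 460/530 nm ratio gave %activity and AC50.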

Assay [5] can be described thus: Stat Signaling Pathway (AID 446).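 Note: ME-180 cervical cancer cells given 40 pM IL-6 alongside compound; SIE-controlled beta-lactamase reporter measured as 460/530 nm FRET emission ratio; % is set by controls: 0 for no effect and ±100 for the full control effect.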 The note with it: ME-180 (cervical carcinoma) SIE beta-lactamase reporter, IL-6 stimulated, 5 h; at 7.69 µM (top of the series) unless noted. The procedure, abridged: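 IL-6/STAT signaling read in ME-180 cells via an SIE beta-lactamase reporter. Stimulus was 40 pM IL-6 (its AC50) for 5 hrs, so both activation and inhibition register.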
Assay [6] has as its target Glucocorticoid receptor (Homo sapiens) (UniProt P04150). Put plainly: GR-GFP Redistribution (AID 450;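 active = compounds whose dose series gives a full or clear partial fitted curve of increased nuclear translocation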; note: potency is the fitted concentration of half-maximal effect). The note with it: U2OS GR-GFP nuclear translocation, laser cytometry, 2 h.
Assay [7] has the same target. Put plainly: GR-EFC Redistribution (AID 451; calls by dose curve; note: potency is the fitted concentration of half-maximal effect). The note with it: CHO-K1 GR-EFC translocation, beta-gal luminescence, 2 h. The procedure, abridged: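 CHO-K1 cells expressing nuclear EA and GR-ED fragments of b-gal; compounds titrated up to 46 uM final, 2 h at 37 C. GR nuclear translocation read as complemented b-gal luminescence after 1 h RT detection.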
The target of assay [8] is Mitogen-activated protein kinase 10 (Mus musculus) (UniProt Q61831). Put plainly: JNK3 AlphaScreen Assay (AID 530).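 Note: kinase came from lysate of stimulated human HepG2 cells; signal reports phosphorylation of biotinylated GST-cJun 1-79 at Ser73 with 10 µM ATP; % is set by controls: 0 for no effect and ±100 for the full control effect.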 The following applies: JNK3 lysate, c-Jun phosphorylation; series mostly up to 11.4 µM. The procedure, abridged:
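Pre-activated (IL-1β/TNFα) JNK3 in HepG2 lysates phosphorylates biotin-GST-cJun(1-79), 10 uM ATP; anti-phospho-cJun(Ser73) AlphaScreen read at room temperature, pH 7.6 Tris buffer. Compounds pre-incubated 15 min as titrations.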

Assay [9] addresses 3',5'-cyclic-AMP phosphodiesterase 4B (Homo sapiens) (UniProt Q07343). The assay can be described thus: qHTS Assay for Inhibitors of PDE-IV (AID 607; active = well fitted activation curve with a large enough effect in the main read-out, with a control signal flat, not every such curve was filed as active; note: % of control where 0% means no effect). The note with it: HEK293 ACTOne CNG channel cells, membrane potential fluorescence; series mostly up to 22.9 µM. A digest of the protocol: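 Live HEK293 cells with a modified cyclic nucleotide-gated (CNG) channel report intracellular cAMP via membrane-potential dye fluorescence (ex 535/em 590 nm). Endogenous PDE-IV was targeted. Compounds were tested at up to 22.9 uM final; RO 20-1724 100 uM served as control.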
For orientation: qHTS replaces the single test concentration by a dilution series.

Assay [10] addresses Cytochrome P450 2D6 (Homo sapiens) (UniProt P10635). The assay can be described thus: qHTS Assay for Inhibitors and Substrates of Cytochrome P450 2D6 (AID 891; active = well fitted inhibition curve with a large enough effect; note: nearly all actives have a fitted effect of over 60% in size; note: potency is the fitted concentration of half-maximal effect). The note with it: recombinant CYP2D6, luciferin-ME EGE luminescence; series mostly up to 11.4 µM. The procedure, abridged: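 Human CYP2D6 (5 nM) with 30 uM Luciferin-ME EGE (at Km) in 100 mM KPO4, compound preincubated 10 min, then NADPH regeneration system for 60 min at room temperature. Luciferin read by luminescence; normalized to 1.43 uM quinidine.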

For assay [11], the target named is Cytochrome P450 2C19 (Homo sapiens) (UniProt P33261). The assay can be described thus: qHTS Assay for Inhibitors and Substrates of Cytochrome P450 2C19 (AID 899; active = well fitted inhibition curve with a large enough effect; note: nearly all actives have a fitted effect of over 60% in size; note: potency is the fitted concentration of half-maximal effect). The following applies: recombinant CYP2C19, luciferin-H EGE luminescence; series mostly up to 11.4 µM. A digest of the protocol: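 Signal comes from luciferase acting on luciferin released by CYP2C19-mediated hydroxylation of Luciferin-H EGE, 10uM (KM). Assay mix: 5nM enzyme, 50mM KPO4; 60 min at 37C with NADPH regeneration. Data normalized against 57uM ketoconazole.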
Chain of Cytochrome P450 2C19 (Homo sapiens) (P33261 whole entry, looked up): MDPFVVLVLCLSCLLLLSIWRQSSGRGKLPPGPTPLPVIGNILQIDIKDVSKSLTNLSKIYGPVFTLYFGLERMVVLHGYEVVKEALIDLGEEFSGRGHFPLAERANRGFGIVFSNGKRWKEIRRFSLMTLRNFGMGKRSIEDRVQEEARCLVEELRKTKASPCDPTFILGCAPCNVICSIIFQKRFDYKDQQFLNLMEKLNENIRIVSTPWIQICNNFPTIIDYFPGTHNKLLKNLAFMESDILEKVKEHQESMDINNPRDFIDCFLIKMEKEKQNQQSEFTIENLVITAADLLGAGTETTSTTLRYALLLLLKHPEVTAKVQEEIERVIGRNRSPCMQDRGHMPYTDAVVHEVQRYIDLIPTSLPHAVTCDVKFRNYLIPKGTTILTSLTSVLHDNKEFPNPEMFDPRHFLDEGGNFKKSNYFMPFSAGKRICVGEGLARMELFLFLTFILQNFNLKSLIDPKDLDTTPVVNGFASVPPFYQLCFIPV

Chain of Cytochrome P450 2D6 (Homo sapiens) (P10635 whole entry, looked up): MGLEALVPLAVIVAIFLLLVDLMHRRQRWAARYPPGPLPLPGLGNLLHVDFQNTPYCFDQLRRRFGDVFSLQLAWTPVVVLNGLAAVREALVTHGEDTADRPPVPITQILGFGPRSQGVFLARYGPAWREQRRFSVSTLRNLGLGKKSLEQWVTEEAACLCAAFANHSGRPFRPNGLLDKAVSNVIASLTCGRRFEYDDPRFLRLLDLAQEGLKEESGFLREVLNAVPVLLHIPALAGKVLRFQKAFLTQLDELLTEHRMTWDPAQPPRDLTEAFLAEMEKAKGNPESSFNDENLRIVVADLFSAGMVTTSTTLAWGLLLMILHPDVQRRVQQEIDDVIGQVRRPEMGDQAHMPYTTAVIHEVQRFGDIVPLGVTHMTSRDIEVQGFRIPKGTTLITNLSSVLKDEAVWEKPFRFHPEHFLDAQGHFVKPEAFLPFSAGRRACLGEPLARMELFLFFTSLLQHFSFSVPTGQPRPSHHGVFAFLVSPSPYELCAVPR
Chain of Glucocorticoid receptor (Homo sapiens) (P04150 whole entry, looked up, the tested form may be a part): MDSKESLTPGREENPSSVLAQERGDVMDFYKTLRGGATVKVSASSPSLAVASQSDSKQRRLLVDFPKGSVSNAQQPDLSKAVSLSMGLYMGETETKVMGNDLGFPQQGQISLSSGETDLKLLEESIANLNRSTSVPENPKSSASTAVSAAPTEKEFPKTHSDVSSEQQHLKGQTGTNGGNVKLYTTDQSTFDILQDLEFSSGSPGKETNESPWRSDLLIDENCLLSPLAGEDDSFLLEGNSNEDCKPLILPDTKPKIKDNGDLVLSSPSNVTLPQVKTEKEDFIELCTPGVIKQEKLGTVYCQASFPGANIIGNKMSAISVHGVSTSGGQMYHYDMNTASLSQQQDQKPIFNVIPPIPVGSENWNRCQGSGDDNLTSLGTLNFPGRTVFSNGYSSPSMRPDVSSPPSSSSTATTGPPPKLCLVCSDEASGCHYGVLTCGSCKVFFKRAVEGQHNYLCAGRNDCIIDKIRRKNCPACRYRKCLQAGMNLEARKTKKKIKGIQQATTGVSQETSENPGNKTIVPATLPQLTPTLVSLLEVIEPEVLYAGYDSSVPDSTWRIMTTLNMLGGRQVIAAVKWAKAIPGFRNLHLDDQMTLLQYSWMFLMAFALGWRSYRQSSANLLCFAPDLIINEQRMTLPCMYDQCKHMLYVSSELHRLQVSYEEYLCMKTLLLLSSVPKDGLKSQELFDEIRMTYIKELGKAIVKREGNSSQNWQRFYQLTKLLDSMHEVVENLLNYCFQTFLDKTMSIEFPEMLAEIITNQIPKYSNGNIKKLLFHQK
Chain of Cytochrome P450 1A2 (Homo sapiens) (P05177 whole entry, looked up): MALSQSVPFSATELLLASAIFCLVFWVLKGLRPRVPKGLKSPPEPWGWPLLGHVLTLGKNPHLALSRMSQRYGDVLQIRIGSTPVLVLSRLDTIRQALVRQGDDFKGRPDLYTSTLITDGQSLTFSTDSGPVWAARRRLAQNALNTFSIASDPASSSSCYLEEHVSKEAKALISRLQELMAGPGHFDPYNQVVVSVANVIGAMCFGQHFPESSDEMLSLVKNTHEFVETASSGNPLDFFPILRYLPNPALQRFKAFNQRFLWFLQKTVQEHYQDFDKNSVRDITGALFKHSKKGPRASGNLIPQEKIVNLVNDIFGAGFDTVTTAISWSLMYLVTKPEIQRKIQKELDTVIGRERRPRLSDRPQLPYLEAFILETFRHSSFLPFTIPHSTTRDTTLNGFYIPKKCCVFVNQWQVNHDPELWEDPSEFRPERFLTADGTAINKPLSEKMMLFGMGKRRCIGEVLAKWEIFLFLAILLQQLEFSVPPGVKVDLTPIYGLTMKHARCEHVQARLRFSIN
Chain of Lysosomal acid glucosylceramidase (Homo sapiens) (P04062 whole entry, looked up): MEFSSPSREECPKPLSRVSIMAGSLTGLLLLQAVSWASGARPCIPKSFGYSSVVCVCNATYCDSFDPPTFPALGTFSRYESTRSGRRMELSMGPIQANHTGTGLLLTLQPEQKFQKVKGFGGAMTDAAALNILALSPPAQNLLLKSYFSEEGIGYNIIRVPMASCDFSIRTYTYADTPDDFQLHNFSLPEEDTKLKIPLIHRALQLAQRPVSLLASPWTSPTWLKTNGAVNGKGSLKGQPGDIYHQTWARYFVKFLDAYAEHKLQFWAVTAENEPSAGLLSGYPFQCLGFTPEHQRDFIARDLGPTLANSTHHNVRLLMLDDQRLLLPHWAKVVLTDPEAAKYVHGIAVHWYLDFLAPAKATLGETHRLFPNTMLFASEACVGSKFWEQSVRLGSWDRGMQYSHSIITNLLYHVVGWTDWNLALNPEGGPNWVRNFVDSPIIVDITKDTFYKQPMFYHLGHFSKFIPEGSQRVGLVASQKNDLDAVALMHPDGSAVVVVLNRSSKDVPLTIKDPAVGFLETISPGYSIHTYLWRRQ
Chain of 3',5'-cyclic-AMP phosphodiesterase 4B (Homo sapiens) (Q07343 whole entry, looked up): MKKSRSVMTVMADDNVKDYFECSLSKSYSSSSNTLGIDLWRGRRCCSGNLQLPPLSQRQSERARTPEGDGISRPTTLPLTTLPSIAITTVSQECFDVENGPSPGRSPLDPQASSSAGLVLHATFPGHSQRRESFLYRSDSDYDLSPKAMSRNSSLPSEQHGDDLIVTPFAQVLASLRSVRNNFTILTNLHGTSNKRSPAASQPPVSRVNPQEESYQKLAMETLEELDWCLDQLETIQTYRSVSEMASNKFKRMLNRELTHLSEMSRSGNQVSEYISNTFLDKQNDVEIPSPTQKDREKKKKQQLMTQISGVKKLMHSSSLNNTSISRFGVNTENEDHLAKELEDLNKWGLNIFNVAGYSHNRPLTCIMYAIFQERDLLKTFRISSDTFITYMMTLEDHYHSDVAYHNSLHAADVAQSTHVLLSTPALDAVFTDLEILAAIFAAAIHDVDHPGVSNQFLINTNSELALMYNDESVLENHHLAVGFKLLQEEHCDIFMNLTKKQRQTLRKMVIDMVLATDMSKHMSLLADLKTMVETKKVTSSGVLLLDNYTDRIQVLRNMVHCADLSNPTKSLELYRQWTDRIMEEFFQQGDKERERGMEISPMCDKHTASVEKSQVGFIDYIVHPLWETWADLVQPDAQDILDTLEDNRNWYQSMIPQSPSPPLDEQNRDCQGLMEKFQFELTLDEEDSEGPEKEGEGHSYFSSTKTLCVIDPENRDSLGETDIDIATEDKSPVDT

As to `N=C(N)SCc1ccc(Cl)cc1Cl` (tested in a mixture with another compound), the Potency was above 11.4 µM in assay [1]; 3.98 µM (active) in assay [3]; above 46 µM in assay [6]; above 9.22 µM in assay [7]; 3.16 µM (active) in assay [10]. Moreover, the activity change, negative = inhibition in [2] is 23.5%; in assay [4], -21.9%. Also, in assay [5], the activity, negative = inhibition was -9.66%. In addition, the Potency result in assay [8] and in [9] was “inactive” each time.

As for `C[N+](C)(N)CCC[N+](C)(C)N`, the figures for the Potency in assay [1], in assay [6] and in [7] were above 11.4 µM, above 46 µM and above 9.22 µM, respectively. Also, the activity change, negative = inhibition was 6.06% in [2] and 24.5% in assay [4]. Also, the Potency result in assay [3], in assay [8], in [9], in assay [10] and in assay [11] was “inactive” each time. The activity, negative = inhibition in [5] is 8.44%.

In the case of `CN(C)Cc1ccc(C(C)(C)C)cc1-c1cc(C(C)(C)C)ccc1CN(C)C`, the Potency in assay [1] is above 11.4 µM; in assay [3], 3.98 µM (active); in [6] it was above 46 µM; in assay [7] it was above 9.22 µM. The activity change, negative = inhibition is -1.36% in assay [2] and 6.36% in assay [4]. Also, in assay [5], the activity, negative = inhibition is -4.38%. Also, the Potency result in assay [8], in [9] and in assay [11] was “inactive” throughout.

For the compound `CC(CC(=O)O)(CC(=O)O)C(=O)O`, the Potency in [1] was above 11.4 µM; in assay [6], above 46 µM; in [7], above 9.22 µM. Further, the figures for the activity change, negative = inhibition in assay [2] and in assay [4] were -0.949% and 18.4%, respectively. Further, the Potency entry in [3], in assay [8], in [9], in assay [10] and in assay [11] was “inactive” each time. The activity, negative = inhibition in assay [5] is 9.05%.

For the compound `CC[C@@]1([N+](=O)[O-])C[C@H]2C=C[C@@H]1C2`, the Potency in assay [1] was above 11.4 µM; in assay [6], above 46 µM; in assay [7], above 9.22 µM. The activity change, negative = inhibition was 9.4% in assay [2], -12.9% [at 2.29 µM] in assay [3] and 4.68% in assay [4]. Besides, the activity, negative = inhibition in assay [5] was 3.53%. The Potency result in assay [8], in [9], in [10] and in [11] was “inactive” each time.

As to `CC(C)C(O)(C(C)C)C(C)C`, the Potency in [1] is above 11.4 µM; in assay [6], above 46 µM; in assay [7], above 9.22 µM. In addition, the activity change, negative = inhibition in assay [2] was 7.29%; in assay [4], 3.44%. The Potency entry in assay [3], in [8], in assay [9] and in [11] was “inactive” throughout. In [5], the activity, negative = inhibition was 13.2%.

For the compound `Cc1[nH]c2c(C)ccc(C)c2c1CC(=O)O`, the Potency in assay [1] is above 11.4 µM; in [3] it was 3.16 µM (active); in assay [6] it was above 46 µM; in assay [7], above 9.22 µM; in assay [11], 0.316 µM (active). Further, the figures for the activity change, negative = inhibition in assay [2] and in assay [4] were -6.88% and 10.6%, respectively. Further, the activity, negative = inhibition in [5] is 9.85%. For the same compound, the Potency entry in [8] and in assay [9] was “inactive” in each case.

Take `O=c1[nH]c(=S)c2[nH]c(=O)n(-c3ccccc3)c2[nH]1`: the Potency in assay [1] was above 11.4 µM; in assay [6] it was above 46 µM; in [7], above 9.22 µM. For the same compound, the activity change, negative = inhibition in assay [2] was 12.1%; in assay [4], 15.1%. Also, the Potency entry in assay [3], in assay [8], in assay [9] and in assay [11] was “inactive” each time. Besides, the activity, negative = inhibition in assay [5] is 8.32%.

Consider `Cc1cn(CC[C@H](N)C(=O)O)c(=O)[nH]c1=O`, for which the Potency in [1] is above 11.4 µM; in assay [6], above 46 µM; in assay [7], above 9.22 µM. Moreover, the activity change, negative = inhibition is 0.888% in assay [2] and -6.68% in assay [4]. For the same compound, the Potency entry in [3], in [8], in assay [9] and in [11] was “inactive” in each case. For the same compound, the activity, negative = inhibition in assay [5] was 16.3%.

`N=C(N)SCCCN`: the Potency in assay [1] is above 11.4 µM; in [3], 6.31 µM (active); in assay [6] it was above 46 µM; in assay [7], above 9.22 µM. Further, the activity change, negative = inhibition is 2.32% in assay [2] and 3.8% in assay [4]. Besides, the activity, negative = inhibition in assay [5] is 5.52%. Moreover, the Potency result in assay [8], in [9] and in [11] was “inactive” each time.

`O=C(C[C@@H](c1ccccc1)N1CCCCC1)c1ccccc1`: the Potency in assay [1] is above 11.4 µM; in [3] it was 1.26 µM (active); in assay [6], above 46 µM; in assay [7], above 9.22 µM; in assay [11], 2.51 µM (active). The activity change, negative = inhibition in assay [2] was 2.69%; in [4], 5.6%. Moreover, the activity, negative = inhibition in assay [5] is -14.9%. The Potency entry in [8] and in assay [9] was “inactive” throughout.

Turning to `O=C(O)C/C(=C\c1ccco1)C(=O)O`, the Potency in [1] is above 11.4 µM; in [6], above 46 µM; in assay [7], above 9.22 µM. The activity change, negative = inhibition in assay [2] was 8.65%; in assay [3], -11.8% [at 2.29 µM]; in assay [4] it was 9.1%. In assay [5], the activity, negative = inhibition was 7.2%. For the same compound, the Potency result in assay [8], in assay [9] and in assay [11] was “inactive” each time.

On to `Cn1c([N+](=O)[O-])cnc1CN1CCN(CCO)CC1`, for which the Potency in assay [1] was above 11.4 µM; in [6], above 46 µM; in assay [7] it was above 9.22 µM. Also, the figures for the activity change, negative = inhibition in assay [2], in assay [3] and in assay [4] were 11%, 9.2% [at 2.29 µM] and 2.86%, respectively. Besides, the activity, negative = inhibition in assay [5] was 10.3%. Moreover, the Potency result in [8], in assay [9] and in assay [11] was “inactive” throughout.

On to `Nc1ccn([C@H]2O[C@@H](COP(=O)(O)O)[C@@H](O)[C@H]2O)c(=O)n1`, for which the results for the Potency in assay [1], in assay [6] and in [7] were above 11.4 µM, above 46 µM and above 9.22 µM, respectively. Further, the activity change, negative = inhibition is 5.49% in [2] and 12.4% in assay [4]. The Potency result in assay [3], in [8], in assay [9] and in assay [11] was “inactive” throughout. In addition, in assay [5], the activity, negative = inhibition was 4.03%.

Consider `c1ccc2c(c1)c1ccccc1n2Cn1c2ccccc2c2ccccc21`, for which the Potency in assay [1] was above 11.4 µM; in assay [3], 0.251 µM (active); in assay [6] it was above 46 µM; in assay [7] it was above 9.22 µM; in [11] it was 0.398 µM (active). Moreover, the results for the activity change, negative = inhibition in assay [2] and in [4] were 10.8% and -5.02%, respectively. Besides, the activity, negative = inhibition in [5] was 8.5%. For the same compound, the Potency result in [8] and in assay [9] was “inactive” each time.

Values taken from PubChem BioAssay (NCATS).
